According to PubChem BioAssay (Tox21):
Inconclusive results are not listed. Active and inactive are the calls of the source. Unless noted, calls come from the whole dose curve; as a rule, active = well fitted curve in the direction sought with a large enough effect in the repeat runs; inconclusive = weak or mixed curves; inactive = no such curve, though single readings can be large; an effect the other way counts as inactive or inconclusive.

Assays:
[1] = qHTS assay to identify small molecule antagonists of the estrogen receptor beta (ER-beta) signaling pathway - cell viability counter screen (AID 1259382);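 note: HEK293T cells carrying ER-beta-UAS-bla reporter stimulated with estradiol; series mostly up to about 92 µM; nearly all actives have a fitted effect of over 55% in size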
Method in brief: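 ER-beta-UAS-bla HEK293T cells (2,000/well, 2% charcoal-stripped FBS) were pre-incubated 6 hr at 37C, then given compound plus 1nM final 17-beta-estradiol for 16 hr. Viability was read in the same wells by CellTiter-Glo luminescence after 30 min at room temperature.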

[2] = target: Estrogen receptor (Homo sapiens) (UniProt P03372); experiment: qHTS assay to identify small molecule agonists of the estrogen receptor alpha (ER-alpha) signaling pathway in the presence of an antagonist (AID 1259383; calls by dose curve; note: top concentration of the series differs between compounds; nearly all actives have a fitted effect of over 15% in size)
Method in brief: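 VM7Luc4E2 cells (endogenous full-length ER-alpha, 4×ERE-luciferase) were precultured 5 days in phenol red-free medium with 10% charcoal-stripped FBS, given 10.0nM ICI-182,780 (final), then treated with compounds at 15 concentrations for 22hr at 37C; luminescence read with ONE-Glo.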

[3] = qHTS assay to identify small molecule agonists of the estrogen receptor alpha (ER-alpha) signaling pathway in the presence of an antagonist - cell viability counter screen (AID 1259386);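 note: series mostly up to about 92 µM; cells exposed to compounds for 22 h at 37 °C before the viability read; nearly all actives have a fitted effect of over 30% in size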
Method in brief: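 VM7Luc4E2 cells (endogenous full-length ER-alpha, 4×ERE-luciferase) were held 5 days in phenol red-free medium with 10% charcoal-stripped FBS, plated, then given 10.0nM ICI-182,780 and compounds at 15 concentrations for 22hr at 37C; viability read by CellTiter-Fluor fluorescence.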

[4] = target: Progesterone receptor (Homo sapiens) (UniProt P06401); experiment: qHTS assay to identify small molecule agonists of the progesterone receptor (PR) signaling pathway (AID 1346784; calls by dose curve; note: nearly all actives have a fitted effect of over 30% in size)
Method in brief: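 Reporter assay, GripTite PR-UAS-bla HEK 293T cells: 16 hr exposure to DMSO-dissolved compounds at 37C, 5% CO2, in steroid-depleted (2% charcoal-stripped FBS) medium; beta-lactamase measured by FRET fluorescence.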

[5] = target: Progesterone receptor (Homo sapiens) (UniProt P06401); experiment: qHTS assay to identify small molecule antagonists of the progesterone receptor (PR) signaling pathway (AID 1346795; active = well fitted inhibition curve with a large enough effect in the signal ratio in the repeat runs, not every such curve was filed as active; the % refers to the signal ratio)
Method in brief: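 Stimulus R5020 at 1 nM final; cells HEK293T PR-UAS-bla; medium with 2% charcoal-stripped FBS; compound exposure 16 hr at 37C, 5% CO2; detection by FRET beta-lactamase substrate, 2 hr, room temperature.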

[6] = qHTS assay to identify small molecule antagonists of the progesterone receptor (PR) signaling pathway - cell viability counter screen (AID 1346798); note: series mostly up to about 92 µM; nearly all actives have a fitted effect of over 50% in size
Method in brief: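 In the same plates used for the beta-lactamase readout, cell viability of compound- and R5020-treated PR-UAS-bla HEK293T cells (16 hr, 37C) was assessed by CellTiter-Glo luminescence.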

[7] = qHTS assay to identify small molecule agonists of the progesterone receptor (PR) signaling pathway - cell viability counter screen (AID 1346799; calls by dose curve; note: nearly all actives have a fitted effect of over 45% in size)
Method in brief: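 Multiplexed viability read: CellTiter-Glo luminescence, 30 min RT, following LiveBLAzer FRET measurement on PR-UAS-bla HEK293T cells exposed to compounds 16 hr.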

[8] = qHTS assay to identify small molecule antagonists of the TGF-beta/Smad signaling pathway - cell viability counter screen (AID 1346824); note: nearly all actives have a fitted effect of over 50% in size
Method in brief: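 SBE-bla HEK 293T cells were plated overnight at 37 C, then given compounds in DMSO plus TGF-beta1 (added as 0.25 ng/mL solution) for 5 hr. After the bla read, CellTiter-Glo was added to the same wells and luminescence read after 30 min at room temperature.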

[9] = qHTS assay to identify small molecule agonists of the TGF-beta/Smad signaling pathway (AID 1346859; active = well fitted activation curve with a large enough effect in the signal ratio in the repeat runs, not every such curve was filed as active; the % refers to the signal ratio; note: series mostly up to about 77 µM)
Method in brief: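 Screening used HEK 293T SBE-bla cells at 4,000/well. Test agents: 5 hr, 37 C. Detection: FRET substrate, 2 hr RT, then excitation 405 nm with emissions at 460 and 530 nm.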

[10] = target: Thyrotropin-releasing hormone receptor (Homo sapiens) (UniProt P34981); experiment: qHTS assay to identify small molecule antagonists of the thyrotropin-releasing hormone receptor (TRHR) signaling pathway (AID 1346877; active = well fitted inhibition curve with a large enough effect in the repeat runs, not every such curve was filed as active; note: series mostly up to about 51 µM)
Method in brief: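 TRHR-expressing HEK293 cells were seeded, cultured 18 h at 37 °C, then loaded with calcium dye for 2 h. Compounds were pre-incubated 5 min at room temperature before 1 nM TRH (final) was added, and kinetic fluorescence was recorded for 3 min.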

[11] = target: Thyrotropin-releasing hormone receptor (Homo sapiens) (UniProt P34981); experiment: qHTS assay to identify small molecule agonists of the thyrotropin-releasing hormone receptor (TRHR) signaling pathway (AID 1346891; calls by dose curve; note: series mostly up to about 58 µM)
Method in brief: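 Readout was intracellular calcium fluorescence in TRHR-Hek293 cells. Cells were incubated 18 h, dye-loaded 2 h at 37 °C, and treated with compound in agonist mode.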

[12] = Caspase-3/7 induction in HepG2 cells by small molecules, qHTS assay (AID 1346978); note: nearly all actives have a fitted effect of over 15% in size
Method in brief: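 Wild-type HepG2 cells (2,000/well) were settled 5 h at 37 C, 5% CO2, then exposed to compounds in DMSO for 17 h. Caspase-3/7 activity was read by luminescence 30 min after adding Caspase-Glo 3/7 reagent at room temperature.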

[13] = Caspase-3/7 induction in CHO-K1 cells by small molecules, qHTS cell viability counter screen (AID 1346979); note: nearly all actives have a fitted effect of over 35% in size
Method in brief: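 Following a 5hr settling period, CHO-K1 cells at 1,500 per well received DMSO-dissolved compounds. Cell viability was quantified 16hr later by CellTiter-Fluor fluorescence, measured after 1hr with reagent at 37C.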

[14] = Caspase-3/7 induction in CHO-K1 cells by small molecules, qHTS assay (AID 1346980); note: nearly all actives have a fitted effect of over 15% in size
Method in brief: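 Wild-type cells were seeded at 1,500 per well and settled 5 hr at 37 C, 5% CO2, then exposed to DMSO-dissolved compounds for 17 hr. Caspase-Glo 3/7 reagent was added, and luminescence was read after 30min at room temperature.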

[15] = Caspase-3/7 induction in HepG2 cells by small molecules, qHTS cell viability counter screen (AID 1346981); note: series mostly up to about 92 µM; nearly all actives have a fitted effect of over 30% in size
Method in brief: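 Wild-type HepG2 cells (2,000/well) were allowed to settle for 5 hr at 37 C, 5% CO2, then dosed with compounds in DMSO by pin transfer. After 16 hr at 37 C, CellTiter-Fluor was added and fluorescence read 1 hr later.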

[16] = qHTS assay to identify small molecule agonists of the TGF-beta/Smad signaling pathway - cell viability counter screen (AID 1346829); note: top concentration of the series differs between compounds; nearly all actives have a fitted effect of over 45% in size
Method in brief: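 Cytotoxicity counter screen: CellTiter-Glo luminescence (30 min, room temperature) measured in the SBE-bla HEK 293T reporter wells after 5 hr compound treatment at 37 C and the 2 hr substrate step.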

[17] = Human pregnane X receptor (PXR) small molecule agonists, qHTS cell viability counter screen (AID 1346977); note: nearly all actives have a fitted effect of over 50% in size
Method in brief: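 In each well, the PXR reporter HepG2 line was checked for viability: CellTiter-Fluor reagent added 23hr post-dosing, fluorescence read after 1hr incubation at 37C.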

[18] = target: Thyrotropin receptor (Homo sapiens) (UniProt P16473); experiment: qHTS assay to identify small molecule antagonists of the thyroid stimulating hormone receptor (TSHR) signaling pathway (AID 1259385; calls by dose curve; note: nearly all actives have a fitted effect of over 20% in size)
Method in brief: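 TSHR-HEK293 cells were plated and held 18 h at 37C/5% CO2, then given compound plus Ro20-1724 and stimulated with TSH at 1.5 ng/mL final. After 30 min at room temperature, cAMP was detected with cAMP-d2/anti-cAMP-cryptate (1 h) by fluorescence.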

[19] = qHTS assay to identify small molecule agonists or antagonists of the thyroid stimulating hormone receptor (TSHR) signaling pathway - wild type cell line counter screen (AID 1259384; calls by dose curve)
Method in brief: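 Wild-type HEK293 cells were plated 18 h at 37 C/5% CO2, pin-dosed with compound plus Ro20-1724 medium, held 30 min at room temperature, then given cAMP-d2 and anti-cAMP-cryptate; fluorescence was read after 1 h. Fifteen concentrations, triplicate.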

Measured: Potency

Progesterone receptor (Homo sapiens), sequence (P06401 whole entry, looked up): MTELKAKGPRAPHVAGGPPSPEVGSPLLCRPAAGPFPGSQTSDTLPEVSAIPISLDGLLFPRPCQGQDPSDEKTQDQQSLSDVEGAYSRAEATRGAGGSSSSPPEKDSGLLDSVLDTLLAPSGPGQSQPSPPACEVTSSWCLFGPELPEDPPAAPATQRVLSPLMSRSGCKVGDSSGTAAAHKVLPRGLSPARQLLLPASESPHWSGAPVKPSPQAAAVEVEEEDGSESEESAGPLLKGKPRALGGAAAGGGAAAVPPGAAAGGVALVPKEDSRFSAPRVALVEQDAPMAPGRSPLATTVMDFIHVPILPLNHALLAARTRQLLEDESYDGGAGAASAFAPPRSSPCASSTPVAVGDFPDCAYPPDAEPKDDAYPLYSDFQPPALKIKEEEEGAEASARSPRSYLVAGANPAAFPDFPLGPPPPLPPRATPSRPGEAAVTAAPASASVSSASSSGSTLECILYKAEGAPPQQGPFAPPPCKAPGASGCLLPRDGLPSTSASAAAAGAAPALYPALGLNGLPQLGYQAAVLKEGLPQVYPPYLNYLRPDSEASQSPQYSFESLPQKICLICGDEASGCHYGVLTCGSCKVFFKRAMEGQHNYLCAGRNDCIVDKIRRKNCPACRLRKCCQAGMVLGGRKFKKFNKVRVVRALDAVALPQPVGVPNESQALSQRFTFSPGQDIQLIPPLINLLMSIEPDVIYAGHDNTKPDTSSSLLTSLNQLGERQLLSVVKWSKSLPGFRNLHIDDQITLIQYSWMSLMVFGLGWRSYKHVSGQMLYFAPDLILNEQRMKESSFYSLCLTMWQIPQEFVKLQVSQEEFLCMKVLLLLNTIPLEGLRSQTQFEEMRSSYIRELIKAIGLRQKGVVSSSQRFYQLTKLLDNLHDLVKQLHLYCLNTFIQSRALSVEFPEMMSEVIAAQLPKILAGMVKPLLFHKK
Thyrotropin receptor (Homo sapiens), sequence (P16473 whole entry, looked up): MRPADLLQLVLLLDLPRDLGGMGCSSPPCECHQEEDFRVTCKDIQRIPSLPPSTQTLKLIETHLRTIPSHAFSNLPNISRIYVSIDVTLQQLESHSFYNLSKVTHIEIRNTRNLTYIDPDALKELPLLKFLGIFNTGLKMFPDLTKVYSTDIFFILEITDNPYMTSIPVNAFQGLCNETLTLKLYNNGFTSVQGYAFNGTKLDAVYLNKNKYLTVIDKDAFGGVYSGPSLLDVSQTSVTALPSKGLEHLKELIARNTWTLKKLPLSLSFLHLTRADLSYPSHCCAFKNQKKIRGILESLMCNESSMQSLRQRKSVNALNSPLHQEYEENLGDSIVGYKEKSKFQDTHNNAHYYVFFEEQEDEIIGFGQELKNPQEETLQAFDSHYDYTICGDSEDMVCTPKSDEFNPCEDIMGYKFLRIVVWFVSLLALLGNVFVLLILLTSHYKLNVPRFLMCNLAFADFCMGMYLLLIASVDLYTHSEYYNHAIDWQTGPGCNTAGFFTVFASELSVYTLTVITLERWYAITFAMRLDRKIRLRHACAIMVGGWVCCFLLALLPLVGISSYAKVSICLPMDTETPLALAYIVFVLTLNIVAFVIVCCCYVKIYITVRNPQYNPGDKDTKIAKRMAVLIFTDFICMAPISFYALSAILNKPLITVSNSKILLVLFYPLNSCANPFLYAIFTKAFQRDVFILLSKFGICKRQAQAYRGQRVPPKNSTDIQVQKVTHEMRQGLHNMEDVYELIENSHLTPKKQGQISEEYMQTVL
Estrogen receptor (Homo sapiens), sequence (P03372 whole entry, looked up): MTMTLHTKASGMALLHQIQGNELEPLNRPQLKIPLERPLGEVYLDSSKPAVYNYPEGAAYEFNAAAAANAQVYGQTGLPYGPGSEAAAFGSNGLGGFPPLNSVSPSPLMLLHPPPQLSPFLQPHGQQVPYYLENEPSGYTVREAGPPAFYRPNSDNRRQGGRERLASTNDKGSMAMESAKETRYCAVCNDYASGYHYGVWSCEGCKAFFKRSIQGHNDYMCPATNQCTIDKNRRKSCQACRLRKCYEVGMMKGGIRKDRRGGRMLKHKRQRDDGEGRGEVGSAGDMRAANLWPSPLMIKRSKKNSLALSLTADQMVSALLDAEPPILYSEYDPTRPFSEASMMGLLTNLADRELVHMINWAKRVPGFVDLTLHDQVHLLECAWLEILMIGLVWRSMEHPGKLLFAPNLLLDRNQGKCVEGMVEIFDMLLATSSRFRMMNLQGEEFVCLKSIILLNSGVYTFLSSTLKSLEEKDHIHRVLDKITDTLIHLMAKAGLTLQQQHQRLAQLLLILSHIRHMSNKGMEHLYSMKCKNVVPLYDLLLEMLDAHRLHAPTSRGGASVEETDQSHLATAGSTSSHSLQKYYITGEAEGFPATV
Thyrotropin-releasing hormone receptor (Homo sapiens), sequence (P34981 whole entry, looked up): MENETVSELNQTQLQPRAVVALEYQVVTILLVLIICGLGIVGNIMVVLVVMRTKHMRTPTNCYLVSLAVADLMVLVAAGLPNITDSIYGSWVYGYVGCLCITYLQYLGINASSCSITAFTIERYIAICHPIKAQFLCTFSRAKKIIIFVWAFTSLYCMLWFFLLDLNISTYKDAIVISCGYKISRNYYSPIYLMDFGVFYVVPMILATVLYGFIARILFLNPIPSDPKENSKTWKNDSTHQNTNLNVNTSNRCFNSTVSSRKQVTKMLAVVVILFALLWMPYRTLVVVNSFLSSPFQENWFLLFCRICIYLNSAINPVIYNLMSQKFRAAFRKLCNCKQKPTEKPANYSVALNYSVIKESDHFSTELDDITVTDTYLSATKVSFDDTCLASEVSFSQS

Cc1c(C(=O)c2c[nH]n(C)c2=O)ccc(S(C)(=O)=O)c1C1=NOCC1
not listed: [16] | [17] | [18] | [19]
inactive: all other assays above

CC1=C(C(=O)O)N2C(=O)[C@@H](NC(=O)[C@H](N)c3ccccc3)[C@H]2SC1
not listed: [8] | [12] | [18] | [19]
inactive: all other assays above

Cc1ccc(N)cc1S(=O)(=O)O
not listed: [5] | [10] | [11] | [16] | [19]
inactive: all other assays above

COC(C)(OC)OC
not listed: [5] | [8] | [19]
inactive: all other assays above

Cc1ncc([N+](=O)[O-])n1CC(C)O (configuration not stated)
not listed: [3] | [5] | [6] | [18] | [19]
inactive: all other assays above

Cc1c(Cl)cccc1Cl
not listed: [3] | [6] | [7] | [10] | [11] | [16] | [19]
inactive: all other assays above

C/C=C(\C)C(=O)OCCc1ccccc1
not listed: [2] | [6] | [17] | [18] | [19]
inactive: all other assays above

C=CCOC(=O)CCCCCC
not listed: [2] | [18]
inactive: all other assays above

ONc1ccccc1
not listed: [2] | [8] | [18]
inactive: all other assays above

CC(O)CC(C)O (configuration not stated)
not listed: [2] | [17] | [18]
inactive: all other assays above

O=C(O)CONC(=O)c1ccccc1
not listed: [2] | [19]
inactive: all other assays above

COc1ccc(CCO)cc1
not listed: [2] | [5] | [7] | [10] | [11]
inactive: all other assays above

CC(C)OC(=O)CCC(=O)OC(C)C
not listed: [2] | [3] | [13] | [18] | [19]
inactive: all other assays above

CC(=O)CC(=O)Nc1ccc(C)cc1C
not listed: [2] | [5] | [13] | [19]
inactive: all other assays above

O=Cc1ccccc1Cl
not listed: [2] | [3] | [10] | [11] | [18] | [19]
inactive: all other assays above
